Measurements from PubChem BioAssay (Tox21).
Inconclusive results are not listed. Calls of active or inactive are those of the source. Unless noted, calls follow the shape of the full dose curve. Peptide text beside a SMILES is read from it.

Tests used:
[1] = Nuclear factor erythroid 2-related factor 2/antioxidant responsive element (Nrf2/ARE) small molecule agonists: qHTS cell viability counter screen in human keratinocytes (AID 1919968; active = well fitted curve in the direction sought with a large enough effect in the repeat runs; an effect the other way counts as inactive or inconclusive; also: nearly all actives have a fitted effect of over 55% in size)
Summary of the method: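 After a 5 h attachment period, ARE-reporter keratinocytes were dosed with compounds in DMSO and then cultured 23 h at 37 C. Cell viability came from CellTiter-Fluor signal read after a further 1 h.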

[2] = Nuclear factor erythroid 2-related factor 2/antioxidant responsive element (Nrf2/ARE) small molecule agonists: luciferase reporter gene qHTS assay in human keratinocytes (AID 1919969); also: nearly all actives have a fitted effect of over 35% in size; also: potency is read from the fitted curve at half-maximal effect
[3] = molecular target: Gonadotropin-releasing hormone receptor (Homo sapiens) (UniProt P30968); test: Human gonadotropin-releasing hormone receptor (GnRHR) small molecule agonists, calcium flux assay in GnRHR-HEK293 cells (AID 1920063); also: nearly all actives have a fitted effect of over 35% in size
Summary of the method: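 We seeded human GnRHR-expressing HEK293 cells for 18 hours, loaded them with calcium dye for an hour at 37 C, added test compounds, and recorded fluorescence intensity kinetically for three minutes.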

[4] = molecular target: KiSS-1 receptor (Homo sapiens) (UniProt Q969F8); test: Human kisspeptin (KISS1R) small molecule agonists, calcium flux assay in KISS1R-HEK293 cells (AID 1920064; active = well fitted curve in the direction sought with a large enough effect in the repeat runs; an effect the other way counts as inactive or inconclusive)
Summary of the method: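 Kinetic calcium assay, 1 s sampling over 3 min at Ex/Em 480/540, in HEK293 cells engineered with human KISS1R; compounds delivered in DMSO after 1 h dye loading.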

[5] = G protein-coupled receptor (GPCR) small molecule agonists, calcium flux assay: HEK293 wild type cell line counter screen (AID 1920065)
Summary of the method: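 Calcium-sensitive dye, loaded 1 h at 37 C into cells cultured 18 h, reports compound-evoked calcium release as fluorescence (Ex/Em 480/540), measured over 3 min. Agonist mode; 15-point titrations, triplicate.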

[6] = p53 small molecule agonists, cell-based qHTS assay with human liver microsomes (AID 1963577);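 also: p53 response element beta-lactamase reporter cells with liver microsomes plus NADPH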
Summary of the method: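 Metabolically competent format: test substances, human liver microsomes and NADPH (both 0.5 mg/mL final) incubated with p53RE-bla cells 16 h at 37 C. Beta-lactamase reporter signal then quantified by fluorescence.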

[7] = p53 small molecule agonists, cell-based qHTS assay with rat liver microsomes (AID 1963578)
Summary of the method: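 Each plate received p53RE-bla cells, then compound, then rat liver microsomes and NADPH (both 0.5 mg/mL final). Plates were held 16 h at 37 C, and beta-lactamase activity was detected with LiveBLAzer over 2 h.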

[8] = p53 small molecule agonists, cell-based qHTS assay with human liver microsomes: qHTS cell viability counter screen (AID 1963579); also: nearly all actives have a fitted effect of over 45% in size
Summary of the method: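 Tox21 library compounds, delivered from DMSO stocks, were tested on p53RE-bla cells together with 0.5 mg/mL human liver microsomes and 0.5 mg/mL NADPH (final) over 16 h at 37 C; CellTiter-Glo luminescence served as the cytotoxicity measure.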

[9] = p53 small molecule agonists, cell-based qHTS assay with rat liver microsomes: qHTS cell viability counter screen (AID 1963580); also: nearly all actives have a fitted effect of over 45% in size
Summary of the method: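 Intracellular ATP, by CellTiter-Glo luminescence, defines viability. HCT-116 p53RE-bla cells, 4,000 per well, were compound-treated in the presence of rat liver microsomes and NADPH for 16 h at 37 C.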

[10] = p53 small molecule agonists, cell-based qHTS assay: qHTS cell viability counter screen (AID 1963581); also: nearly all actives have a fitted effect of over 45% in size
Summary of the method: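 Following 5 h attachment, HCT-116 p53RE-bla cells took up compound for 16 h at 37 C; the reporter was read with B/G FRET substrate (2 h RT), and viability then via CellTiter-Glo ATP luminescence.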

[11] = p53 small molecule agonists, cell-based qHTS assay (AID 1963582; active = well fitted activation curve with a large enough effect in the signal ratio in the repeat runs, not every such curve was filed as active; the % refers to the signal ratio)
Summary of the method: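 In this cell-based concentration-response screen, a p53 response element drives beta-lactamase; cells received DMSO-borne compounds after 5 h culture and were incubated a further 16 h before FRET substrate development.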

[12] = molecular target: Muscarinic acetylcholine receptor M1 (Homo sapiens) (UniProt P11229); test: Cholinergic receptor muscarinic 1 (CHRM1) small molecule antagonists, cell-based qHTS assay (AID 1963588); also: nearly all actives have a fitted effect of over 40% in size
Summary of the method: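 CHRM1-CHO calcium-flux assay, antagonist mode. Cells were seeded 18 h, dye-loaded 1 h at 37 C and given compound for 5 min at RT, then acetylcholine was added at 50nM. FDSS fluorescence was read 3 min; 15 concentrations, three runs.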

[13] = molecular target: Muscarinic acetylcholine receptor M1 (Homo sapiens) (UniProt P11229); test: Cholinergic receptor muscarinic 1 (CHRM1) small molecule agonists, cell-based qHTS assay (AID 1963589); also: nearly all actives have a fitted effect of over 35% in size
Summary of the method: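 Measures agonist-induced intracellular calcium rise. Stable human CHRM1 CHO line, 1 h dye load at 37 C, compounds from DMSO, kinetic fluorescence read.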

[14] = molecular target: D(2) dopamine receptor (Homo sapiens) (UniProt P14416); test: Dopamine D2 receptor (DRD2) small molecule agonists, cell-based qHTS assay (AID 1963594); also: nearly all actives have a fitted effect of over 35% in size; also: potency is read from the fitted curve at half-maximal effect
Summary of the method: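 cAMP accumulation in DRD2-HEK293 cells measured by HTRF after 1 h detection; compounds added 10 min before NKH477 (200nM […]) forskolin-analogue stimulation, 30 min at room temperature, with Ro20-1724 present at 0.1 mM final.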

[15] = molecular target: D(2) dopamine receptor (Homo sapiens) (UniProt P14416); test: Dopamine D2 receptor (DRD2) small molecule antagonists, cell-based qHTS assay (AID 1963595; active = well fitted inhibition curve with a large enough effect in the signal ratio in the repeat runs, with a control signal flat; the % refers to the signal ratio)
Summary of the method: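 In this cell-based antagonist screen, compounds act for 10 min at room temperature before a 30 min challenge with 12 nM quinpirole and 200 nM NKH477. cAMP is quantified by HTRF competition in DRD2-HEK293 cells containing 0.1 mM Ro20-1724.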

[16] = cAMP Responsive Elements (CRE) small molecule agonists, cell-based qHTS assay (AID 1963590)
Summary of the method: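 A CRE-responsive beta-lactamase reporter in HEK 293T cells was used. Treatment ran 3 h at 37 C; detection used LiveBLAzer B/G FRET substrate for 2 h at room temperature.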

[17] = cAMP Responsive Elements (CRE) small molecule antagonists, cell-based qHTS assay (AID 1963591; active = well fitted inhibition curve with a large enough effect in the signal ratio in the repeat runs, not every such curve was filed as active; the % refers to the signal ratio)
Summary of the method: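 HEK293T cells carrying a CRE-driven beta-lactamase reporter receive compound and NKH477 (0.25 uM final) for 3 h. Fluorescence from LiveBLAzer B/G FRET substrate is read after 2 h at room temperature.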

[18] = molecular target: Beta-2 adrenergic receptor (Homo sapiens) (UniProt P07550); test: Adrenergic beta2 receptor (ADRB2) small molecule antagonists, cell-based qHTS assay (AID 1963592); also: series mostly up to about 92 µM; nearly all actives have a fitted effect of over 50% in size
Summary of the method: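 Cells (CHO, stable ADRB2 overexpression) incubated 18-20hr at 37C; compounds added from DMSO; agonist mix (1nM isoproterenol, 100uM IBMX, 25uM Ro-20-1724) added; 0.5hr RT; d2-cAMP and anti-cAMP-cryptate added; 1hr RT; 665/615 nm read.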

[19] = molecular target: Beta-2 adrenergic receptor (Homo sapiens) (UniProt P07550); test: Adrenergic beta2 receptor (ADRB2) small molecule agonists, cell-based qHTS assay (AID 1963593);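 also: CHO cells stably overexpressing human ADRB2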
Summary of the method: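 CHO cells stably over-expressing ADRB2 were plated overnight at 37C, then dosed with compounds plus a stimulation mix containing 100uM IBMX and 25uM Ro-20-1724 for 0.5hr at room temperature. cAMP was measured by HTRF competition, 1hr.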
% is scaled to controls: 0 for no effect and ±100 for the full control effect.

Chain of D(2) dopamine receptor (Homo sapiens) (P14416 whole entry, looked up): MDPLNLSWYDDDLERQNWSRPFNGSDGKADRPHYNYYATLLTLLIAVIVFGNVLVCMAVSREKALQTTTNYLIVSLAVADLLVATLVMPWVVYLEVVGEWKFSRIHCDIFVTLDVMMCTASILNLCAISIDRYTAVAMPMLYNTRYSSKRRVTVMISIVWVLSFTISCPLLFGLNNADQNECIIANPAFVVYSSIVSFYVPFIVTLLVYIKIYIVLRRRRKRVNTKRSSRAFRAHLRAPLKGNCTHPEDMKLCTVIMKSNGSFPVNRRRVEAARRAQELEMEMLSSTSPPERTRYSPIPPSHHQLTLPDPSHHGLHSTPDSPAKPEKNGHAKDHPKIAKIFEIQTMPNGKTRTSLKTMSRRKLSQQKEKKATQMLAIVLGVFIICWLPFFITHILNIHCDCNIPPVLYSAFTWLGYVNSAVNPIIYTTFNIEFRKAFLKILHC
Chain of Muscarinic acetylcholine receptor M1 (Homo sapiens) (P11229 whole entry, looked up): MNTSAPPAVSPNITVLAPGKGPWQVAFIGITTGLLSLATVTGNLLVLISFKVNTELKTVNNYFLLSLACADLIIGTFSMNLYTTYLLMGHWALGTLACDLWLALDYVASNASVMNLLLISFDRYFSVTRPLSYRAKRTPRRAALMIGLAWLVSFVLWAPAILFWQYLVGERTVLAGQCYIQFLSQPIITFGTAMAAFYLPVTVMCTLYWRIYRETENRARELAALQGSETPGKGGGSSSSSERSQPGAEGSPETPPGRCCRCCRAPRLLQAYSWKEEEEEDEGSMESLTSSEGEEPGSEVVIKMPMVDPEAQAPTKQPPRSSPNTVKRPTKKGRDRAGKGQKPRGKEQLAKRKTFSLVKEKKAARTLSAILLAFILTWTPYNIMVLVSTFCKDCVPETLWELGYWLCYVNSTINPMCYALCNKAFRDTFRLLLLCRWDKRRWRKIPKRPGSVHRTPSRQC
Chain of Gonadotropin-releasing hormone receptor (Homo sapiens) (P30968 whole entry, looked up): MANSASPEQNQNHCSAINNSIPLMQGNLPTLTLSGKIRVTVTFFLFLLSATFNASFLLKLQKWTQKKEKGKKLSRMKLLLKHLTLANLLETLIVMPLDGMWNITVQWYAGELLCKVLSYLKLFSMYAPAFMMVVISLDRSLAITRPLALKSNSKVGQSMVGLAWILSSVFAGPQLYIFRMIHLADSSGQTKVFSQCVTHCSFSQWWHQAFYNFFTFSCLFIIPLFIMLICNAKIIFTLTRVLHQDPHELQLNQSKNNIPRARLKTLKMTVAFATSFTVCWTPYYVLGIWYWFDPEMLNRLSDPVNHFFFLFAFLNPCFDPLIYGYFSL
Chain of KiSS-1 receptor (Homo sapiens) (Q969F8 whole entry, looked up): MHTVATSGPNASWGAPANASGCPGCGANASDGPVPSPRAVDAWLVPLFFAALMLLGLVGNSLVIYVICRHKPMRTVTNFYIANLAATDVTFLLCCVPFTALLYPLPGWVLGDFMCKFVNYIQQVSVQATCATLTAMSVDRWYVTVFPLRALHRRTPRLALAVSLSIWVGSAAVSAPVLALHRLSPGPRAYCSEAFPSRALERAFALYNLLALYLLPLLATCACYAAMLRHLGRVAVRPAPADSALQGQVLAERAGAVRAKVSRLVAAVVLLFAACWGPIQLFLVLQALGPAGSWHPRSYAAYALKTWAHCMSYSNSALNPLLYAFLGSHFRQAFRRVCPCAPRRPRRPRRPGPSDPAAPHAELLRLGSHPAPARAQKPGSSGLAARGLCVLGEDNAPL
Chain of Beta-2 adrenergic receptor (Homo sapiens) (P07550 whole entry, looked up): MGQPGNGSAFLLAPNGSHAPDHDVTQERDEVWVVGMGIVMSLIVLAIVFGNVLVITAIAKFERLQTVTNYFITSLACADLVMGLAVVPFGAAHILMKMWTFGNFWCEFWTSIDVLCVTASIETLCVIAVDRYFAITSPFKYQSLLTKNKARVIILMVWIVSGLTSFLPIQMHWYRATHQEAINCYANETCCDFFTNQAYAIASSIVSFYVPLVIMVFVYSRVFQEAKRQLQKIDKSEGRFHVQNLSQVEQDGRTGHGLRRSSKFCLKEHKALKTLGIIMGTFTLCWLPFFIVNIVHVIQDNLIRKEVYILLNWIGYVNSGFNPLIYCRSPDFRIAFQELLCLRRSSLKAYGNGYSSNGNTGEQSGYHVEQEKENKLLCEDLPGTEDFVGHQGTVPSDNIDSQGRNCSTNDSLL

COc1ccc(-c2cc(C(F)F)nn2-c2ccc(S(N)(=O)=O)cc2)cc1F
inactive: Potency [1] | Potency [2] | Potency [3] | outcome [4] | outcome [5] | Potency [6] | Potency [7] | Potency [8] | Potency [9] | Potency [10] | Potency [11] | Potency [12] | Potency [13] | Potency [14] | Potency [15]

Cc1cccc(Nc2ccncc2S(=O)(=O)NC(=O)NC(C)C)c1
inactive: Potency [1] | Potency [2] | Potency [3] | outcome [4] | outcome [5] | Potency [6] | Potency [7] | Potency [8] | Potency [9] | Potency [10] | Potency [11] | Potency [16] | Potency [17] | Potency [18] | Potency [19] | Potency [14] | Potency [15]

NC12CC3CC(CC(C3)C1)C2
inactive: Potency [1] | Potency [2] | Potency [3] | outcome [4] | outcome [5] | Potency [6] | Potency [7] | Potency [8] | Potency [9] | Potency [10] | Potency [11] | Potency [16] | Potency [17] | Potency [18] | Potency [19] | Potency [14] | Potency [15]

CC(=O)N[C@@H](CO)C(=O)N[C@@H](CC(=O)O)C(=O)N[C@@H](CCCCN)C(=O)N1CCC[C@H]1C(=O)O (Ac-SDKP-OH)
inactive: Potency [1] | Potency [2] | Potency [3] | outcome [4] | outcome [5] | Potency [6] | Potency [7] | Potency [8] | Potency [9] | Potency [10] | Potency [11] | Potency [16] | Potency [17] | Potency [18] | Potency [19] | Potency [14] | Potency [15]

CCCNC(C)C(=O)Nc1ccccc1C (configuration not stated)
active: Potency [14] 14.4 µM
inactive: Potency [1] | Potency [2] | Potency [3] | outcome [4] | outcome [5] | Potency [6] | Potency [7] | Potency [8] | Potency [9] | Potency [10] | Potency [11] | Potency [16] | Potency [17] | Potency [18] | Potency [19] | Potency [15]

C[N+](C)(C)CC(O)CC(=O)[O-] (configuration not stated)
inactive: Potency [1] | Potency [2] | Potency [3] | outcome [4] | outcome [5] | Potency [6] | Potency [7] | Potency [8] | Potency [9] | Potency [10] | Potency [11] | Potency [16] | Potency [17] | Potency [18] | Potency [19] | Potency [14] | Potency [15]

CCn1cc(C(=O)O)c(=O)c2cnc(N3CCCC3)nc21
inactive: activity change, negative = cytotoxicity [1] -0.789% [at 8.39 µM] | activity, positive = activation [2] 0.384% [at 8.39 µM] | activity change [3] -1.43% [at 5.22 µM, stronger effect = higher value] | activation [4] 2.91% [at 6.97 µM] | activation [5] 0.533% [at 5.23 µM] | activation [6] 10.8% [at 5.99 µM] | activation [7] -0.037% [at 5.99 µM] | activity change, negative = cytotoxicity [8] 17.3% [at 5.99 µM] | activity change, negative = cytotoxicity [9] -0.816% [at 5.99 µM] | activity change, negative = cytotoxicity [10] -0.227% [at 5.99 µM] | activation [11] 1.25% [at 5.99 µM] | activation [16] -3.86% [at 8.39 µM] | activity change, negative = inhibition [17] -10.5% [at 8.39 µM] | activity change, negative = inhibition [18] -0.194% [at 8.39 µM] | activation [14] 1.32% [at 8.39 µM] | activity change, negative = inhibition [15] 2.86% [at 8.38 µM]

C[C@H]1C[C@H]2[C@@H]3CCC4=CC(=O)C=C[C@]4(C)[C@@]3(F)[C@@H](O)C[C@]2(C)[C@@]1(O)C(=O)COP(=O)(O)O
inactive: Potency [1] | Potency [2] | Potency [3] | outcome [4] | outcome [5] | Potency [6] | Potency [7] | Potency [8] | Potency [9] | Potency [10] | Potency [11] | Potency [16] | Potency [17] | Potency [18] | Potency [19] | Potency [14] | Potency [15]

NCC1CCC(C(=O)Oc2ccc(CCC(=O)O)cc2)CC1 (configuration not stated)
inactive: Potency [1] | Potency [2] | Potency [3] | outcome [4] | outcome [5] | Potency [6] | Potency [7] | Potency [8] | Potency [9] | Potency [10] | Potency [11] | Potency [16] | Potency [17] | Potency [18] | Potency [14] | Potency [15]

Nc1ccc(S(=O)(=O)Nc2ccnn2-c2ccccc2)cc1
inactive: activity change, negative = cytotoxicity [1] 8.64% [at 19 µM] | activity, positive = activation [2] 4.54% [at 19 µM] | activity change [3] -0.562% [at 11.8 µM, stronger effect = higher value] | activation [4] 15% [at 15.8 µM] | activation [5] 0.406% [at 11.8 µM] | activation [6] 4.03% [at 13.5 µM] | activation [7] 0.115% [at 13.6 µM] | activity change, negative = cytotoxicity [8] 1.97% [at 13.5 µM] | activity change, negative = cytotoxicity [9] -1.12% [at 13.5 µM] | activity change, negative = cytotoxicity [10] -3.47% [at 13.5 µM] | activation [11] 1.07% [at 13.5 µM] | activation [16] -0.057% [at 19 µM] | activity change, negative = inhibition [17] 0.401% [at 18.9 µM] | activity change, negative = inhibition [18] 0.77% [at 19 µM] | activation [14] -21.6% [at 19 µM] | activity change, negative = inhibition [15] 1.2% [at 18.9 µM]

O=C(O)CCNC(=O)c1ccc(N=Nc2ccc(O)c(C(=O)O)c2)cc1
inactive: Potency [1] | Potency [2] | Potency [3] | outcome [4] | outcome [5] | Potency [6] | Potency [7] | Potency [8] | Potency [9] | Potency [10] | Potency [11] | Potency [16] | Potency [17] | Potency [18] | Potency [14] | Potency [15]

CC(=O)Oc1cc2c(s1)CCN(C(C(=O)C1CC1)c1ccccc1F)C2 (configuration not stated)
inactive: Potency [1] | Potency [2] | Potency [3] | outcome [4] | outcome [5] | Potency [6] | Potency [7] | Potency [8] | Potency [9] | Potency [10] | Potency [11] | Potency [12] | Potency [18] | Potency [14] | Potency [15]

CCCCCCOc1ccc(N)cc1
active: Potency [2] 21.7 µM
inactive: Potency [1] | Potency [3] | outcome [4] | outcome [5] | Potency [6] | Potency [7] | Potency [8] | Potency [9] | Potency [10] | Potency [11] | Potency [12] | Potency [13] | Potency [16] | Potency [17] | Potency [18] | Potency [19] | Potency [14] | Potency [15]

Cc1cc(C(C)(C)C)c(O)c(C)c1CC1=NCCN1
inactive: Potency [1] | Potency [2] | Potency [3] | outcome [4] | outcome [5] | Potency [6] | Potency [7] | Potency [8] | Potency [9] | Potency [10] | Potency [11] | Potency [16] | Potency [17] | Potency [18] | Potency [19] | Potency [14] | Potency [15]
